Test results reported in PubChem BioAssay AID504941 (Broad Institute, 2011).
Among all 1,200 compounds or so, about 170 (14%) were called active. No rule for the calls is given here. Not all results are given here. Results with a measured potency or affinity are listed apart.

Experiment: twin-arginine translocation blockade, bacterial reporter – cherry-pick, set 2, plate reader, dose response (AID 504941)
Settings: E. coli Tat transport reporter; series mostly up to 38 µM; activity change, negative = inhibition: at the top concentration

Activity change, negative = inhibition, inactive:
Cc1cc(C)cc(-n2c(C)cc(/C=C3\C(=N)N4N=C(CC(C)C)SC4=NC3=O)c2C)c1 7.24%
COc1ccc(NS(=O)(=O)c2ccc(NC(=O)Cc3cccs3)cc2)cc1 12.2%
O=S(=O)(N1CCCCC1)N1CCN(c2ccccc2F)CC1 -1.04%
CCOC(=O)C(C(=O)Nc1ccc(C)cc1)C1CCCCC1 (configuration not stated) 17.6%
Cc1ccccc1NC1=NC(=S)N(c2ccccc2)C12CCOC(C)(C)C2 (configuration not stated) -0.879%
CC(CN1CCOCC1)(NS(=O)(=O)c1ccccc1)c1ccccc1 (configuration not stated) -6.65%
CC(C)OC(=O)c1c(NC(=O)c2ccco2)sc2c1CCCC2 -6.21%
CCOC(=O)CC(=O)Nc1ccccc1C(=O)O -1.16%
O=C(O)CCC(=O)Nc1sc2c(c1C(=O)Nc1cccc3ccccc13)CCCCC2 -7.8%
CCCCNC(=O)CCCn1c(=O)[nH]c2ccc(Br)cc2c1=O -10.4%
O=C1OCc2ccc(NC(=O)C3CC3)cc21 -7.47%
OCCN1CCN(C(=S)Nc2ccc(Oc3ccccc3)cc2)CC1 -21.3%
Cc1ccc(CC(=O)NCCS(=O)c2ccc(Cl)cc2)cc1 (configuration not stated) 12.3%
Cc1ccc(CS(=O)(=O)CCC(=O)NCCCN2CCCC2)cc1 2.96%
O=C(CN1C(=O)NC2(CCCCC2)C1=O)NCc1cccs1 22.5%
COCn1c(-c2cccc(Br)c2)nc2ccccc21 21.4%
COc1cc(Cl)ccc1OCc1cc(C(=O)NCC(C)(C)N2CCOCC2)no1 -6.94%
CSc1ccccc1OCc1cc(C(=O)N(C)Cc2c(C)n[nH]c2C)no1 12.3%
O=C(CSc1nnc(-c2cccnc2)o1)Nc1ccc(Cl)cc1 12.1%
NS(=O)(=O)c1ccc(NC(=O)CSc2nnc(-c3ccc(O)cc3)o2)cc1 8.57%
CC(=O)N1Cc2cc([N+](=O)[O-])ccc2Oc2ccccc21 12.2%
CC(=O)NC(Cc1cnc[nH]1)C(=O)O (configuration not stated) 6.77%
CCCN(C(=O)Cn1c(C(F)(F)F)nc2ccccc21)C1CCS(=O)(=O)C1 (configuration not stated) 8.26%
O=C(NCc1ccccc1)c1ccc(F)c(F)c1 7.16%
O=C(NCc1ccccc1)c1ccc(Br)o1 -13.9%
Cc1ccc(OCCNC(=O)c2cc(-n3cnnc3)ccc2Cl)cc1C -6.14%
C[C@@H]1O[C@@H](Oc2c(-c3ccc(O)c(O)c3)oc3cc(O)cc(O)c3c2=O)[C@H](O)[C@H](O)[C@H]1O 12.2%
COc1ccc(Cl)cc1NC(=S)NCc1cccnc1 22.5%
CC(NC(=O)c1ccc([N+](=O)[O-])o1)C12CC3CC(CC(C3)C1)C2 (configuration not stated) 15.2%
CC(C)N1CCc2c(sc(NC(=O)c3ccc(S(=O)(=O)N4CCc5ccccc54)cc3)c2C(N)=O)C1 34.7%
COc1ccccc1N1CCN(C(=O)c2cc3c(=O)n4ccccc4nc3s2)CC1 11%
Cc1ccc(NC(=O)CSc2nccn2C)cc1F 17%
CCCNC(=O)c1cc(C)no1 6.59%
COc1ccc(NC(=O)Cn2ncc(Cl)c(Cl)c2=O)cc1S(=O)(=O)N1CCOCC1 2.91%
COc1ccc(S(=O)(=O)N2CCC(C(=O)NCc3cccnc3)CC2)cc1OC 2.11%
O=c1[nH]c2ccc(S(=O)(=O)N3CCCCC3)cc2s1 17%
CN(C)C(=S)Nc1ccc2ccccc2c1 -3.63%
O=C(Cn1cc(C(F)(F)F)ccc1=O)OCC(=O)c1ccc[nH]1 11.2%
Cc1c(Cl)cccc1NC(=O)C1NC(=O)CC1c1ccccc1 (configuration not stated) -18%
COc1ccc(/C(C)=N/NC(=O)CNC(=O)c2ccncc2)c(OC)c1 -12.5%
COC(=O)CSc1ccc(C#N)c(SCC(=O)OC)c1 -25.3%
CCC1Oc2nc(SC)nnc2-c2ccccc2N1C(=O)c1ccccc1 (configuration not stated) 4.65%
CCC(CC)C(=O)Nc1nnc(S(=O)(=O)N2CCCCCC2)s1 -1.1%
CCOC(=O)c1cc(C)sc1NC(=O)C(c1ccccc1)c1ccccc1 -30.7%
CCOc1ccc(NC(=O)CN2C(=O)/C(=C3\SC(=S)N(C4CCS(=O)(=O)C4)C3=O)c3ccccc32)cc1 (configuration not stated) 8.88%
Cc1cc(C)c(NS(=O)(=O)c2ccc3c(c2)NC(=O)CCS3)c(C)c1 -14.1%
O=C(COC(=O)/C=C/c1ccc(F)cc1)Nc1nnc(-c2ccccc2)o1 34.7%
Cc1cc(C(=O)CSc2nnc(-c3ccc4c(c3)OCO4)o2)c(C)n1-c1ccc(F)cc1 3.43%
O=C(Cn1cc([N+](=O)[O-])cn1)N1CCN(c2ccccc2)CC1 11.2%
COC(=O)C1C(O)C(C)C(O)C(C)(O)/C=C\C=C(/C)C(=O)Nc2c(C)c(OC(C)=O)c3c(c2O)C(=O)C(C)=C2OCOC(=C23)/C(C)=C/C(C)(O)C(O)C(C)C1O (configuration not stated) -24.2%
COc1ccc(S(=O)(=O)N2CCC(C(=O)N3CCN(C)CC3)CC2)cc1Cl -4.18%
COc1ccc(OC)c(S(=O)(=O)N2CCC(C(=O)NC3CC3)CC2)c1 19.3%
CCOc1ccc(NC(=O)CNC(=O)Cc2ccccc2)cc1 4.14%
COC(=O)c1ccc(CNC(=O)C2CCC(=O)N(Cc3ccccn3)C2)cc1 (configuration not stated) -28.2%
CNC1=CC(=O)CC(c2ccccc2)C1 (configuration not stated) 12.6%
CCCCCn1c(CNC(=O)c2cccs2)nc2ccccc21 -1.52%
O=C(Nc1c2c(nn1-c1ccccc1)CS(=O)(=O)C2)c1cccs1 -5.38%
Cc1cccnc1NC(=O)c1cccc(S(=O)(=O)N2CCCc3ccccc32)c1 -14%
O=C(COC(=O)c1cccc(S(=O)(=O)N2CCc3ccccc32)c1)Nc1ncc(C(F)(F)F)cc1Cl 14.6%
Cc1nc(NC(=O)/C=C/c2ccccc2)sc1C(=O)N(C)C 0.771%
CC(NC(=O)CSc1nc2sc3c(c2c(=O)n1-c1ccccc1)CCCC3)c1ccccc1 (configuration not stated) 6.92%
CCn1c(C)cc(/C=C2/NC(=O)N(Cc3ccccc3F)C2=O)c1C 10.6%
O=C(COc1ccc2c3c(c(=O)oc2c1)CCCC3)NCCCn1ccnc1 16.2%
O=C(COc1ccc2c3c(c(=O)oc2c1)CCCC3)NCC(O)c1ccccc1 (configuration not stated) 4.93%
c1ccc(-n2c(SCC3CCCCO3)nnc2-c2cccs2)cc1 (configuration not stated) -12.4%
Cc1noc(C)c1COc1ccccc1C(=O)NC1CCC(C)CC1 (configuration not stated) -7.29%
CCN(CC)CC(=O)N(CC(=O)Nc1c(C)cc(C)cc1C)C1CCCCC1 -9.21%
O=[N+]([O-])c1ccc(O)c(/C=N/Nc2nc3ccccc3[nH]2)c1 -11.5%
O=c1oc(-c2ccccc2)nc2sc3c(c12)CCCC3 -12.9%
O=C(O)CCCc1nc(-c2ccc(Cl)cc2)no1 -8.66%
COc1ccc(OCc2nnc(SCC(=O)N3C(C)CCCC3C)o2)cc1 (configuration not stated) 13.9%
c1ccc(C2NCCc3ccccc32)cc1 (configuration not stated) 39.2%
Nc1nnc(-c2cn(-c3ccccc3)nc2-c2ccc(Cl)cc2)o1 -4.94%
O=C(COC(=O)C12CC3CC(CC(Br)(C3)C1)C2)Nc1cccnc1Cl 7.63%
CSc1ncccc1C(=O)OCC(=O)N(C)c1c(N)n(Cc2ccccc2)c(=O)[nH]c1=O 33.1%
O=C(OCC(=O)N1CCCC1=O)c1cccc(S(=O)(=O)N2CCOCC2)c1 17%
COc1ccc(NC(=O)CC2(CC(=O)O)CCCC2)cn1 1.15%
O=C(Nc1nc2c(s1)CCCC2)c1cccc(S(=O)(=O)N2CCCc3ccccc32)c1 -28%
O=C(CCSc1ccccc1)NCC1CCCO1 (configuration not stated) -12.9%
CN(C(=O)c1cc2sccc2n1C)C1CCCCC1 -5.46%
O=C(C1CCCO1)N1CCN(c2c3c(nc4cc(-c5ccc(F)cc5)nn24)CCC3)CC1 (configuration not stated) 6.78%
CCOc1ccc(Br)cc1CNCCN1CCOCC1 8.37%
O=C(c1ccc2nc[nH]c2c1)N1CCN(c2ncc(C(F)(F)F)cc2Cl)CC1 -6.11%
Cn1c(SCC(=O)NCc2cccs2)nnc1-c1ccc(S(=O)(=O)N2CCCC2)cc1 4.13%
CN(C)S(=O)(=O)c1cccc(NC(=O)C2CCN(S(=O)(=O)c3cccs3)CC2)c1 -4.43%
O=C(Cn1cc2c(n1)CCCCC2)N1CCc2ccccc2C1 -0.285%
CC(/C=N/NC(=O)c1n[nH]c2c1CCC2)=C\c1ccccc1 -7.52%
CCC(CO)NC(=O)c1cccc(S(=O)(=O)N2c3ccccc3CC2C)c1 (configuration not stated) -5.23%
CC(C)S(=O)(=O)C1=NSC2=NC(=O)/C(=C\c3ccc(-c4cccc(C(=O)O)c4)o3)C(=N)N21 -12.2%
O=C(O)c1ccc(NC2=C(N3CCOCC3)C(=O)c3ccccc3C2=O)cc1 0.607%
O=C(Nc1cc(N2CCOCC2)ncn1)c1ccccc1 13.4%
O=C(COC(=O)Cn1cnc2ccccc2c1=O)NCC12CC3CC(CC(C3)C1)C2 4.59%
CC(=O)NC1=NN(C(C)=O)C2(S1)C(=O)N(C(C)C)c1ccc(C)cc12 (configuration not stated) 5.85%
Cc1cc(-c2c(C)[nH]n(-c3ccc(Cl)cc3)c2=O)n(-c2ccc(Cl)cc2)n1 13.9%
COC(=O)COc1cc2ccccc2cc1C(=O)Nc1ccccc1 20.3%
O=[N+]([O-])c1cccc(COc2cccc(CN3CCCCC3)c2)c1 2.01%
CS(=O)(=O)N1CCN(C(=O)c2cccnc2)CC1 -7.67%
CC1(C)CC(=O)C=C(NCCN2CCN(C(=O)Nc3ccccc3)CC2)C1 0.237%
CC(C)(C)NC(=O)C[C@H]1C[C@H](C(=O)N2CCOCC2)[C@@]2(CCC3CCCC3)c3[nH]c4cc(-c5ccco5)ccc4c3CCN2C1=O 18.4%
O=C(NCc1cccc(Cl)c1)c1cnn2c1NC(c1ccco1)CC2C(F)(F)F (configuration not stated) 25.9%
O=C(CSc1nc2ccccc2c(=O)[nH]1)N1CCN(c2ccccc2F)CC1 2.64%
CC1Cc2cc(/C(O)=C3/C(=O)C(=O)N(Cc4ccco4)C3c3cccs3)ccc2O1 (configuration not stated) -10.5%
CC(C)c1ccc(OCC(=O)NC2=NCCS2)cc1 0.906%
O=C(CNc1ccc(Cl)cc1)c1ccc(Br)cc1 7.08%
CCCCOC(=O)C1=C(C)NC(=O)NC1c1ccc2c(c1)OCO2 (configuration not stated) 3.59%
CCN1CCCC1CNC(=O)C(=O)NC(C)C (configuration not stated) -9.28%
COc1cc(CNCc2ccccn2)ccc1OCc1c(Cl)cccc1Cl 7.91%
